Most compounds without a hit are left out; they make up all but 4.7% or so of the library.
FBA Mtb inh: Mtb FBA enzyme inhibitors, primary screen, biochemical, fluorescence, strain H37Rv. inhibition, % at 1 µM. 2.3% of 360,000 active. AID 588726, 2011. Fructose-bisphosphate aldolase (Mycobacterium tuberculosis (strain ATCC 25618 / H37Rv)), …. purified M. tuberculosis FBA, fluorescence read-out; in the data active = inhibition above about 27%
RecA splice inh: Mtb RecA intein splicing inhibitors, primary screen, biochemical, fluorescence, HTS; Protein RecA (Mycobacterium tuberculosis (strain ATCC 25618 / H37Rv)), P9WHJ3; AID 2221, 2009; inhibition, % (no concentration beside the values); 0.75% of 290,000 active; cell-free RecA intein splicing; in the data active = inhibition above about 30%
Target sequence (P9WHJ3 whole entry, looked up, canonical isoform): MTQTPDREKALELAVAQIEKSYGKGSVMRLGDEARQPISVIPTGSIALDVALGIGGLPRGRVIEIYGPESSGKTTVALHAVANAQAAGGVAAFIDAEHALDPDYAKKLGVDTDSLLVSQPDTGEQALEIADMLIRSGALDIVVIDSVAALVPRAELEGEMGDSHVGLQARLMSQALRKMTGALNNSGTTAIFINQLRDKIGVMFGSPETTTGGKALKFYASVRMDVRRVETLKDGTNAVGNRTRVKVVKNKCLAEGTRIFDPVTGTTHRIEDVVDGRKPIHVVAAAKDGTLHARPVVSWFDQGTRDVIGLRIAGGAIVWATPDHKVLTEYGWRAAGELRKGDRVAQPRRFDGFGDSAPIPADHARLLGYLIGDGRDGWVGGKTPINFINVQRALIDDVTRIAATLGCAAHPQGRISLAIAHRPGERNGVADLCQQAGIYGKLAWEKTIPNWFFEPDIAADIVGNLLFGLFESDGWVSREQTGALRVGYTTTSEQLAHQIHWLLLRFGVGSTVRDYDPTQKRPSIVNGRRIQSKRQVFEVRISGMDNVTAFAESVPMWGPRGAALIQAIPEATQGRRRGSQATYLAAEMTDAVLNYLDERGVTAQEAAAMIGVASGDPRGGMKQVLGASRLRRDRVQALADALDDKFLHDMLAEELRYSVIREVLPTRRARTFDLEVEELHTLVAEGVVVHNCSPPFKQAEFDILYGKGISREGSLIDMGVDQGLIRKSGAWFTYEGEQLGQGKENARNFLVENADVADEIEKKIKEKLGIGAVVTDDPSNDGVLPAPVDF
SARS 3CLpro inh: SARS-CoV 3CLpro protease inhibitors, primary screen, biochemical, quenched FRET; recombinant SARS-CoV 3CLpro, quenched FRET peptide cleavage; inhibition, % at 6 µM; 0.14% of 290,000 active; in the data active = inhibition above about 12%
DUSP3 inh: VHR1 phosphatase inhibitors, primary screen, biochemical, absorbance, uHTS. 0.52% of 290,000 active. inhibition, % at 13.3 µM. Dual specificity protein phosphatase 3 (Homo sapiens), P51452. recombinant VHR phosphatase, pNPP absorbance; in the data active = inhibition above about 50%
CCHFV vOTU inh: CCHFV vOTU protease inhibitors, primary screen, biochemical, Pep-AMC substrate, fluorescence | Crimean-Congo hemorrhagic fever virus L polyprotein viral ovarian tumor (vOTU) protease … | inhibition, % at 11.5 µM | 0.55% of 370,000 active | AID 651958, 2012
GDH-TPI inh: GDH-TPI coupling enzyme inhibitors, primary screen, artefact control for M. tuberculosis FBA inhibitor project, biochemical, absorbance, full deck; GDH-TPI coupled enzyme counterscreen, NADH absorbance; inhibition, % at 4.8 µM; 1.2% of 360,000 active
Each line names hits and unclear results; the compound was inactive in the other large screens. Cut-off read from the data, not from the text of the source, unless noted: active = inhibition above about 30%; inactive = the rest.

CCSc1nnc(NC(=O)c2ccco2)s1	none
COc1ccc(/C=C/C(=O)Nc2ccc3nc4n(c(=O)c3c2)CCCC4)cc1OC	GDH-TPI inh 36
CC1CCCC(NC(=O)COC(=O)c2cc(S(=O)(=O)N3CCOCC3)ccc2F)C1C (stereo unspecified)	none (no result: RecA splice inh, SARS 3CLpro inh, DUSP3 inh)
Cc1ccc(-n2nc(C)c3c2C(Br)C(C)(C)CC3=O)nc1 (stereo unspecified)	none (no result: RecA splice inh, SARS 3CLpro inh, DUSP3 inh)
CCN(CC)c1ccc(C(=O)OCC(=O)NCC2CCCO2)cc1 (stereo unspecified)	GDH-TPI inh 32
CC(C)(C)NC(=O)/C(=C\c1ccco1)NC(=O)c1cccs1	none
Cn1ccc2c(/C=C/c3ccc(F)cc3)cc3c(c21)C1CCC3O1 (stereo unspecified)	FBA Mtb inh 140 (no result: RecA splice inh, SARS 3CLpro inh, DUSP3 inh, GDH-TPI inh)
CCOC(=O)c1cc2c(=O)n3cccc(C)c3nc2n(C)c1=N	none (no result: FBA Mtb inh, RecA splice inh, CCHFV vOTU inh, GDH-TPI inh)
CCC1(C)Cc2ccccc2-c2nc(NCCCO)n(-c3ccccc3)c(=O)c21 (stereo unspecified)	FBA Mtb inh active
COCCCn1c(=N)c(C(=O)NCC2CCCO2)cc2c(=O)n3ccccc3nc21 (stereo unspecified)	FBA Mtb inh active
CC(Oc1ccc2cc(-c3ccccc3)c(=O)oc2c1)C(=O)NCC1CCC(C(=O)O)CC1 (stereo unspecified)	FBA Mtb inh active, GDH-TPI inh 36
O=C(/C=C/c1ccccc1O)c1ccco1	GDH-TPI inh 33
Cn1cc(C(=O)C(=O)N2CCOCC2)c2ccccc21	GDH-TPI inh 31
COC(=O)c1c2[n+](cc3cc(OC)c(OC)cc13)CCc1cc(OC)c(OC)cc1-2	GDH-TPI inh 43 (no result: SARS 3CLpro inh, DUSP3 inh)
[O-][n+]1cccc2ncc3cscc3c21	none
Nc1nnc(SCC(=O)Nc2ccc(Cl)c(C(=O)O)c2)s1	DUSP3 inh 56.4
O=C(NCC1CCCO1)C(=O)N/N=C/c1ccc(O)c(Cl)c1 (stereo unspecified)	GDH-TPI inh 54.5
COC(=O)[C@]12C[C@H](CC(=O)NCc3ccccc3)C(=O)N(Cc3ccccc3)C1=C[C@H](C(C)(C)C)O[C@@H]2C	none (no result: FBA Mtb inh, RecA splice inh, SARS 3CLpro inh, DUSP3 inh, GDH-TPI inh)
COc1cccc(C(=O)NCC(=O)N2CCN(c3ccc(C(F)(F)F)cn3)CC2)c1	none (no result: RecA splice inh, SARS 3CLpro inh, DUSP3 inh)
CCOC(=O)Cc1csc(NC(=O)CC(C)(C)C)n1	CCHFV vOTU inh 30
COc1cc(/C=C2/SC(=O)NC2=O)ccc1OCc1ccccc1	GDH-TPI inh 43
COc1cccc(C(=O)Nc2nnc(-c3ccccc3)s2)c1	GDH-TPI inh 36
COC(=O)C12CCc3c(ccc4cc(OC)ccc34)C1=CC(=O)C2 (stereo unspecified)	FBA Mtb inh active, GDH-TPI inh 45 (no result: RecA splice inh, SARS 3CLpro inh, DUSP3 inh)
N#Cc1c(N)n(CCNC(=O)c2ccc(Cl)cc2)c2nc3ccccc3nc12	FBA Mtb inh 199
O=c1c2ccccc2nc(/C=C/c2ccccc2)n1CCCO	GDH-TPI inh 35
COc1ccc(/C=C/c2nc3ccccc3n2C)cc1	GDH-TPI inh 65
Cc1cccc(-c2nnc(NC(=O)c3ccco3)s2)c1	GDH-TPI inh 34
Cc1cc(OCC(=O)N[C@H](C(=O)O)c2ccccc2)c2c3c(c(=O)oc2c1)CCC3	FBA Mtb inh 114 (no result: RecA splice inh)
O=C(COC(=O)CSc1ccc(Cl)cc1)NCCc1ccccc1	none (no result: RecA splice inh, SARS 3CLpro inh, DUSP3 inh)
CC1CCN(c2c3c(nc4ncnn24)CCCC3)CC1	none (no result: FBA Mtb inh, RecA splice inh, SARS 3CLpro inh, DUSP3 inh, GDH-TPI inh)
CSc1nncn1/N=C/c1ccc([N+](=O)[O-])cc1	none
O=C(CSc1n[nH]c(-c2ccccc2O)n1)N1CCCc2ccccc21	DUSP3 inh 52
COc1ccc(CCNC(=O)Nc2ccc3c(c2)c(=O)n(C)n3Cc2ccc(F)cc2)cc1OC	FBA Mtb inh 118 (no result: RecA splice inh, SARS 3CLpro inh, DUSP3 inh)
Cc1c(C)c2ccc(OCC(=O)Nc3ccccn3)cc2oc1=O	none
O=c1c(Cl)c(N/N=C/c2ccc(Br)cc2)cnn1-c1ccccc1	GDH-TPI inh 56
Cc1nc(=S)c2ccccc2[nH]1	GDH-TPI inh 31
Cc1nc(NC(=O)c2cc3ccccc3o2)sc1C	GDH-TPI inh 31 (no result: RecA splice inh)
COc1cc(/C=N/NC(=O)c2cc(C)oc2C)ccc1O	none
O=C(Nc1ccc(Cl)cc1)NC1CCCCNC1=O (stereo unspecified)	none
CC(NC(=O)CSC(=S)N(C)C)C12CC3CC(CC(C3)C1)C2 (stereo unspecified)	none (no result: RecA splice inh)
CS(=O)(=O)c1ccc2sc(NC(=O)c3cc4ccccc4o3)nc2c1	GDH-TPI inh 72
Cc1ccc2[nH]cc(CCNC(=O)c3cccs3)c2c1	DUSP3 inh 52.0
COc1ccc(Cn2nnnc2C(c2cc3ccc(OC)cc3[nH]c2=O)N2CCCCCC2)cc1 (stereo unspecified)	GDH-TPI inh 34.0
O=C(/C=C\Nc1ccc(S(=O)(=O)Nc2ncccn2)cc1)c1cccc2ccccc12	GDH-TPI inh 55
O=C1/C(=C/c2ccc(Cl)cc2)SC(=S)N1CCC(=O)N1CCCCC1CCO (stereo unspecified)	none
CC(C)(C)NC(=O)C1c2ccccc2OCC(=O)N1Cc1ccccc1 (stereo unspecified)	none (no result: FBA Mtb inh, RecA splice inh, SARS 3CLpro inh, DUSP3 inh, GDH-TPI inh)
CC(CO)(CO)NC(=O)c1ccc(C#Cc2cccc(F)c2)cn1	none (no result: FBA Mtb inh, RecA splice inh, SARS 3CLpro inh, DUSP3 inh, GDH-TPI inh)
COCCN(C(=O)CCC(=O)Nc1ccccn1)C(C(=O)NC(C)(C)C)c1ccc(OC)cc1 (stereo unspecified)	none
COc1cc(/C=N/Nc2nc3ccccc3s2)cc([N+](=O)[O-])c1O	GDH-TPI inh 70
O=C1c2cccc3cc([N+](=O)[O-])cc(c23)C(=O)N1/N=C/c1ccc(O)cc1O	GDH-TPI inh 56
Nc1cc(C(=O)OCC(=O)N2CCCC2)ccc1Cl	none
CCN(CC(=O)Nc1ccc(OC)cc1)C(=O)CSCC(=O)Nc1cc(C)on1	none (no result: RecA splice inh, SARS 3CLpro inh, DUSP3 inh)
COC(=O)C1=C(c2cccc(OCc3ccccc3)c2)C[C@@H]2CC[C@H]1N2C(=O)NCCOc1ccccc1Cl	none (no result: RecA splice inh, SARS 3CLpro inh, DUSP3 inh)
O=C(CCNc1ccc(Cc2ccncc2)cc1)c1cccc([N+](=O)[O-])c1	none
Cc1ccc(OC(C)C(=O)N2CC(=O)Nc3ccccc32)c(C)c1 (stereo unspecified)	none
CNC(=O)c1ccc(-c2ccc(OC)cc2)s1	FBA Mtb inh active
Cc1cc(=O)[nH]c(N/N=C/c2cccs2)n1	none
COc1ccc(OC)c2c1C(=O)C(Cl)=C(Cl)C2=O	none
Nc1nc(SCC(=O)N2CCCc3ccccc32)n(-c2ccccc2)n1	DUSP3 inh 50

Screening results deposited in PubChem by several laboratories.
